Values joined by “and” are separate entries in the source; they are usually repeats but may differ in a detail not shown here. Identical values can stand only once. The whole screen tested about 16,000 compounds, of which about 2,600 (16%) were called active. Another 20% or so got no clear call; they are omitted. Calls come from the whole dose curve; as a rule, active = well fitted curve in the direction sought with a large enough effect; inconclusive = small, poorly fitted or top-dose-only effect, or effect the other way; inactive = no such curve, though single readings can be large or run the other way. The full list was thinned out, with actives kept by preference. Where a structure was tested more than once in an assay, its records may differ in their call.
% is set by controls: 0 for no effect and ±100 for the full control effect.

Sequence of Cytochrome P450 2D6 (Homo sapiens) (P10635 whole entry, looked up): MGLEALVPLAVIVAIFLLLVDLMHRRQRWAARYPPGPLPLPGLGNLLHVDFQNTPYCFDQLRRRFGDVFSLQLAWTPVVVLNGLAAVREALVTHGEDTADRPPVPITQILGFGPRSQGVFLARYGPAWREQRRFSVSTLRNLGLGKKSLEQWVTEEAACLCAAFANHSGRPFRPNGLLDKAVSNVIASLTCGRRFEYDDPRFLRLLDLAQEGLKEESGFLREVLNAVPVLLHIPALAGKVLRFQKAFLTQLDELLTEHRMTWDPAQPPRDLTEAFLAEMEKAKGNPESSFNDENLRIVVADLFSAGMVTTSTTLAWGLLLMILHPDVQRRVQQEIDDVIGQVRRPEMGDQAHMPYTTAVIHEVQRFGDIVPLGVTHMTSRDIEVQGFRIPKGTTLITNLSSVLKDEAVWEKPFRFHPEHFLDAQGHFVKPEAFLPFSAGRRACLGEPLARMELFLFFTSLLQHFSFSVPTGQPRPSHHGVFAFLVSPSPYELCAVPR

The experiment has as its target Cytochrome P450 2D6 (Homo sapiens) (UniProt P10635). The experiment in a line: Cytochrome panel assay with activity outcomes. The following applies: recombinant CYP, pro-luciferin dealkylation, luminescence, p450-cyp2d6; series mostly up to 57.1 µM; activity, negative = inhibition: at the top concentration.
With `COC(=O)Nc1nc2ccc(C(=O)c3cccs3)cc2[nH]1`, the activity, negative = inhibition was -5.24% [at 25.6 µM] (inactive).

With `NCCc1c[nH]c2ccc(O)cc12`, the “activity, negative = inhibition” value is -15.6% (inactive).

In the case of `COc1ccc2c(c1OC)C(=O)O[C@H]2[C@H]1c2cc3c(cc2CCN1C)OCO3`, the AC50 entry is “inactive”.

As to `[N-]=[N+]=CC(=O)CC[C@H](N)C(=O)O`, the “activity, negative = inhibition” value is -11.2% [at 11.4 µM] (inactive). Take `Cc1ccc(C(=O)C2C(=O)c3ccccc3C2=O)cc1`: the “activity, negative = inhibition” value is 3% (inactive).

With `Cc1ccccc1-c1cncnc1NCCc1cnc[nH]1`, the AC50 was 12.6 µM (active).

As for `CC(=NCc1ccco1)c1c(O)n(-c2ccccc2)c(=O)[nH]c1=O`, the “activity, negative = inhibition” value was -1.87% (inactive).

With `O=C1NC(=S)NC(=O)C1=Cc1cccc2cc3ccccc3cc12`, the activity, negative = inhibition is -0.164% [at 11.4 µM] (inactive).

Turning to `O=C(Nc1ccc(Cl)cc1C(=O)c1ccccc1)c1ccco1`, the “activity, negative = inhibition” value was -13.7% (inactive).

For the compound `Cc1ccc(N=Nc2c(O)[nH]c(=O)[nH]c2=O)c([N+](=O)[O-])c1`, the “activity, negative = inhibition” value was -25.8% (inactive).

In the case of `CN1C(=O)COc2c(C(=O)N[C@@H]3CN4CCC3CC4)cc(Cl)cc21`, the “activity, negative = inhibition” value is 6.82% (inactive).

As to `CN1C(=O)C(C2c3ccccc3C(=O)N2Cc2ccc([N+](=O)[O-])cc2)C(=O)N(C)C1=O` (stereo not drawn), the AC50 entry was “inactive”.

`Cc1cc(C(C)(C)C)cc(C)c1CC1=NCCN1`: the AC50 was 31.6 µM (active) and 3.98 µM (active).

For `Cn1c(O)c(C(c2ccccn2)c2c(O)n(C)c(=S)n(C)c2=O)c(=O)n(C)c1=S`, the “activity, negative = inhibition” value is 16.6% (inactive).

Turning to `NC[C@H](CC(=O)O)c1ccc(Cl)cc1`, the AC50 is 0.794 µM (active).

`C[C@]12CC[C@H]3c4ccc(O)cc4CC[C@@H]3[C@H]1CC[C@@H]2OP(=O)(O)O`: the activity, negative = inhibition was 11.2% [at 11.4 µM] (inactive).

`C[C@]12CC[C@@H]3[C@H](CCC4=CC(=O)CC[C@]43C)[C@]1(O)CC[C@@]2(O)C(=O)CO`: the activity, negative = inhibition is 16.3% [at 11.4 µM] (inactive).

Regarding `O=C(O)[C@H]1[C@H](C(=O)O)[C@H]2CC[C@@H]1O2`, the “activity, negative = inhibition” value was 2.98% (inactive).

Take `CC(=O)OC1N=C(c2ccccc2)c2cc(Br)ccc2N(C)C1=O` (stereo not drawn): the “activity, negative = inhibition” value is -17.4% (inactive).

In the case of `CC[C@H]1CN2CC[C@@H]1C[C@H]2[C@@H](O)c1ccnc2ccc(OC)cc12`, the AC50 was 3.16 µM (active).

In the case of `Cc1c([C@@H](C)[C@H]2NC[C@H](C)C[C@@H]2O)ccc2c1C[C@@H]1[C@H]2CC=C2C[C@@H](O)CC[C@@]21C`, the activity, negative = inhibition was 9.78% [at 11.4 µM] (inactive).

Consider `NC(=O)CI`, for which the “activity, negative = inhibition” value is -9.38% (inactive).

With `O=C(O)c1ccccc1-c1c2cc(Br)c(=O)cc-2oc2[c]([Hg])c(O)c(Br)cc12`, the activity, negative = inhibition is -18.3% [at 25.6 µM] (inactive).

In the case of `CC(C)[N+](C)(CCC(C(N)=O)(c1ccccc1)c1ccccc1)C(C)C`, the AC50 was 3.98 µM (active).

With `CCCN(CCC)[C@H]1CCc2c(F)ccc(O)c2C1`, the AC50 was 631 nM (active) and 1.58 µM (active).

On to `CCCn1c(C)c(C(=O)c2cccc3ccccc23)c2ccccc21`, for which the “activity, negative = inhibition” value is -2.05% (inactive).

In the case of `CCN(CC)CCO[C@H]1CC[C@@]2(C)C(=CC[C@@H]3[C@H]2CC[C@]2(C)C(=O)CC[C@H]32)C1`, the AC50 is 0.0794 µM (active).

Turning to `CCc1ccc(CCN2CCCCC2)nc1`, the AC50 was 1.58 µM (active).

Take `CC(=O)O[C@H]1CC[C@@]2(C)C(=CC[C@@H]3[C@H]2CC[C@]2(C)C(=O)CC[C@H]32)C1`: the activity, negative = inhibition was -6.32% [at 25.6 µM] (inactive).

Regarding `CCCN(CCC)[C@@H]1CCc2cccc(O)c2C1`, the AC50 is 3.16 µM (active) and inactive and 794 nM (active).

For `CC(=O)OC1=CC2=CC[C@H]3[C@H]4CCC(=O)[C@@]4(C)CC(=O)[C@]3(S)[C@]2(C)CC1`, the “activity, negative = inhibition” value is 0.557% [at 11.4 µM] (inactive).

Regarding `CC(C)C(=O)N1C2CCC1CC(O)(c1ccc(F)cc1)C2` (stereo not drawn), the “activity, negative = inhibition” value was -8.02% (inactive).

On to `Cc1c2ccncc2c(C)c2c1[nH]c1ccccc12`, for which the AC50 was 6.31 µM (active).

For `N#Cc1ccc(CN2CCC3(CC2)CCN(C(=O)Oc2ccccc2)CC3)cc1`, the “activity, negative = inhibition” value is 1.3% (inactive).

With `CN1C(=O)C(=Cc2ccccc2Oc2ccc(Cl)c(F)c2)C(=O)N(C)C1=O`, the “activity, negative = inhibition” value is 16.1% (inactive).

As to `O=C(O)C[C@H]1NCc2cc3ccccc3nc21`, the activity, negative = inhibition is 3.21% [at 11.4 µM] (inactive).

For the compound `c1ccc(N2CCC3(CCNCC3)CC2)nc1`, the AC50 was 1.26 µM (active).

`NCCc1ccc(O)cc1`: the “activity, negative = inhibition” value is -10.7% (inactive).

As to `C=CCN1C(=O)NC(=O)/C(=C/c2cccn2C)C1=O`, the “activity, negative = inhibition” value was 26.3% (inactive).

With `CNC(C)Cc1ccccc1Sc1ccc(O)cc1` (stereo not drawn), the AC50 is 3.16 µM (active).

For `CC(=O)NCCc1c[nH]c2ccccc12`, the “activity, negative = inhibition” value was 1.29% (inactive).

On to `CCNC(=O)[C@@H]1O[C@@H](n2cnc3c(N)ncnc32)[C@@H](O)[C@H]1O`, for which the “activity, negative = inhibition” value was -3.38% (inactive).

With `c1ccc(C[C@@H](c2ccccc2)N2CCCCC2)cc1`, the AC50 was 2 µM (active).

For `O=C(O)CN1CCN(CC(=O)O)CC(=O)[O][Hg][O]C(=O)C1`, the AC50 is 3.16 µM (active).

With `N#Cc1cccc(NC(=O)N2CCCC3(CCN(C(=O)Oc4ccccc4)CC3)C2)c1`, the “activity, negative = inhibition” value was -9.57% (inactive).

For the compound `COc1ccc2c(c1)[C@]13CCCC[C@@H]1[C@H](C2)N(C)CC3`, the AC50 is 2.51 µM (active).

Turning to `Fc1ccc(C(OCCN2CCN(C/C=C\c3ccccc3)CC2)c2ccc(F)cc2)cc1`, the AC50 is 7.94 µM (active).

Regarding `C=C1CC[C@H](O)C/C1=C/C=C1\CCC[C@]2(C)[C@H]1CC[C@H]2[C@@H](C)CCCC(C)C`, the “activity, negative = inhibition” value is 3.42% [at 25.6 µM] (inactive).

In the case of `CC(C)(O)/C=C\C(=O)[C@](C)(O)[C@H]1[C@H](O)C[C@]2(C)[C@@H]3CC=C4[C@@H](C=C(O)C(=O)C4(C)C)[C@]3(C)C(=O)C[C@@]12C`, the activity, negative = inhibition is -2.8% [at 11.4 µM] (inactive).

Regarding `COc1ccc(CNC(=O)/C=C\c2ccc3[nH]cc(CCN(C)C)c3c2)cc1`, the “activity, negative = inhibition” value was -1.05% (inactive).

For the compound `CCN1C[C@@]2(COC)CC[C@H](O)[C@@]34[C@@H]2C[C@@H]([C@@H]13)[C@]1(O)C[C@@H](OC)C2C[C@H]4[C@H]1[C@H]2OC(C)=O`, the “activity, negative = inhibition” value is 1.85% [at 25.6 µM] (inactive).

With `N[C@@H](CCCP(=O)(O)O)C(=O)O`, the “activity, negative = inhibition” value was 5.98% (inactive).

In the case of `C[C@H](c1ccccc1)N1CCN([C@@H](C)c2ccccc2)CC1`, the AC50 was 0.0631 µM (active).

In the case of `Oc1ccc2c3c1O[C@@H]1c4[nH]c5c(c4C[C@@]4(O)[C@@H](C2)N(CC2CC2)CC[C@]314)C[C@]1(O)[C@@H]2Cc3ccc(O)c4c3[C@@]1(CCN2CC1CC1)[C@H]5O4`, the “activity, negative = inhibition” value was -4.66% (inactive).

For `O=C(Nc1ccccc1)N1CCC2(CC1)CCN(C(=O)Oc1ccccc1)CC2`, the “activity, negative = inhibition” value was -14.2% (inactive).

With `Oc1ccc2[nH]cc(CCCCN3CC=C(c4ccccc4)CC3)c2c1`, the “activity, negative = inhibition” value was -0.13% (inactive).

In general, AC50 refers to the concentration giving half of the maximal activity seen.

Turning to `O=C(Oc1ccccc1)N1CCC2(CC1)CN(Cc1ccncc1)C2`, the AC50 result is “inactive”.

Regarding `C=CCN1C[C@@H](C)N([C@H](c2ccc(C(=O)N(CC)CC)cc2)c2cccc(OC)c2)C[C@H]1C`, the AC50 is 31.6 µM (active).

The values are drawn from PubChem BioAssay AID1851 (National Center for Advancing Translational Sciences (NCATS), 2009).
